# In PubChem BioAssay (NCATS):
# Records with an inconclusive call do not appear. A number with no mark means an inactive call. Active and inactive are the calls of the source. The call rests on the fitted dose curve; in most records, active means well fitted inhibition curve with a large enough effect; inconclusive means small, poorly fitted or top-dose-only effect; inactive means flat fitted curve, though single readings scatter.
# Assay: qHTS to identify inhibitors of the type 1 interferon - major histocompatibility complex class I in skeletal muscle: primary screen against the NCATS LOPAC collection (AID 1347405);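 further: lytic HiBiT luminescence reporting HLA-B protein level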
# Conditions: iHSKM muscle cells, IFN-b-induced MHC-I HiBiT luminescence, 24 h; series mostly up to 45.9 µM; activity change, negative = inhibition: at the top concentration
# Excerpt: Assay Submitter (PI): Travis B. Kinder Ph.D. & James Inglese Ph.D.
# Assay Development and Screening Technology Laboratory (ADST)
# National Center for Advancing Translational Sciences (NCATS), Rockville, MD
# National Institute of Health (NIH), Bethesda, Maryland
# Idiopathic inflammatory myopathies, collectively referred to as myositis, are a group of rare autoimmune diseases characterized by skeletal muscle inflammation, weakness, and usually accompanied by systemic pathologies of the skin, lungs, or vasculature. Current immunosuppressive therapies and glucocorticoids are often not curative and are accompanied by harsh side effects, especially in children with juvenile myositis. We initiated a drug repurposing and development program to identify more targeted, less toxic therapeutics to treat myositis. Although its cause is not known, muscle from a subset of patients have an abundance of the inflammatory type 1 interferon (IFN) and a down-stream product major histocompatibility complex class I (MHC class I), which are both thought to contribute to damage and weakness. We conducted quantitative high throughput screening on 6,576 compounds (4,679 unique) through a series of cell-based assays to identify those that inhibit the IFN-stimulated expression of MHC class I in muscle precursor cells (myoblasts). The compound identification and evaluation strategy utilized a primary screen with reporter-tagged MHC class I in genome-engineered myoblasts, ATP content counter screen for viability, HLA-ABC immunofluorescence secondary screen, and HLA-B RT-qPCR tertiary screen.
# The primary screen utilized CRISPR/Cas9 genome-engineering of immortalized human myoblasts, C25cl48, where a pro-luminescent reporter HiBit was fused to the C-terminus of endogenous MHC class I allele HLA-B*08:01 (HLA-B HiBit myoblasts). HiBit is an 11 amino acid fragment of NanoLuc luminescent reporter (Promega Corporation), and when complexed to the larger LgBit fragment, the reconstituted enzyme produces light in the presence of furimazine substrate (Schwinn et al., 2018). Briefly, HLA-B HiBit myoblasts were plated into 1536-well plates, treated with 4.0 ng/ml human IFN-beta and 1,280 compounds from the Library of Pharmacologically Active Compounds 1280 library (LOPAC1280, Sigma Aldrich) in a 7-point, 1:4.3 titration with a high final concentration of 46 uM. After 24 hrs of treatment, cells were assayed by Nano-Glo HiBiT Lytic Detection System (Promega) and luminescence measured by a ViewLux 1430 Ultra HTS (Perkin Elmer).
# Schwinn MK, Machleidt T, Zimmerman K, Eggers CT, Dixon AS, Hurst R, Hall MP, Encell LP, Binkowski BF, Wood K V. 2018. CRISPR-Mediated Tagging of Endogenous Proteins with a Luminescent Peptide. ACS Chem Biol 13:467-474. doi:10.1021/acschembio.7b00549
# PROTOCOL TABLE (as described by Inglese et al., 2007)
# SEQUENCE No. (e.g., 1, 2, 3, etc.); […] (e.g., Cells, Incubation, Reagent, etc.); VALUE; DESCRIPTION
# 1a; Cells; 5 uL; Use a Multidrop Combi (Thermo Scientific) to seed 350 cells/well into nine Greiner 1536 well white/solid bottom, high base, TC plates in 5 ul/well of iHSKM growth medium (GM) without dexamethasone into columns 1+2. Add metal lids with gas-exchange holes
# 1b; Cells; 5 uL; Use a Multidrop Combi (Thermo Scientific) to seed 350 cells/well into nine Greiner 1536 well white/solid bottom, high base, TC plates in 5 ul/well of iHSKM GM without dexamethasone + 4 ng/ml IFN-b into columns 3 - 48. Add metal lids with gas-exchange holes
# 2; Incubate; 1 hr; Incubate at 37 C, 5% CO2, 95% RH
# 3; Compounds; 23 nl; Use Pin Tool (Wako) to transfer DMSO control, ruxolitinib IFN-b inhibitor control [High Concentration = 80 uM final, 16-pt, 1:2 in duplicate], and library compounds in DMSO
# 4; Incubate; 24 hrs; Incubate at 37 C, 5% CO2, 95% RH
# 5; Dispense; 2.5 ul; Use BioRAPTR FRD (Beckman Coulter) to add HiBit lytic reagent
# 6; Incubate; 10 min; Incubate in the dark at ambient temperature for lysis
# […]
# On the % scale 0 is the no-effect control and ±100 the full control effect.
Structure (SMILES),"activity change, negative = inhibition [%]",Potency
CCCN(CCC)[C@@H]1CCc2ccc(O)cc2C1,-15.2,–
COc1cc(C(O)CN)ccc1O (stereo not given),8.6,–
NCc1cc(=O)[nH]o1,10.5,–
CC[C@@H](C(N)=O)N1CCCC1=O,5.84,–
CN1C2CCC1CC(OC(=O)c1cc(Cl)cc(Cl)c1)C2 (stereo not given),-18.9,–
CCCN1CCC[C@H](c2cccc(O)c2)C1,4.21,–
CCCCc1ccc(C(=O)O)nc1,11.9,–
NC1CCc2cc(O)c(O)cc2C1 (stereo not given),7.39,–
NC(=O)CN1CC(O)CC1=O (stereo not given),2.45,–
COC(=O)[C@@H](N)CCCN=C(N)N[N+](=O)[O-],6.86,–
CNCCc1c[nH]c2ccc(O)cc12,-2.87,–
C[N+]1(C)C2CCC1CC(OC(=O)C(CO)c1ccccc1)C2 (stereo not given),–,inactive
CS(=N)(=O)CC[C@H](N)C(=O)O (stereo not given in full),-3.89,–
CC(C)NC(C)Cc1ccc(I)cc1 (stereo not given),-22.2,–
NCCc1c[nH]c2ccccc12,6.16,–
O=C(O)[C@@H]1CCN1,11.8,–
c1ccc(C2(c3ccccc3)CC2C2=NCCN2)cc1 (stereo not given),-6.42,–
O=C(O)CC[N+](=O)[O-],-3.1,–
C[C@]12CCC3C(CC[C@H]4C[C@H](O)CC[C@]34C)C1CC[C@@H]2C(=O)CO (stereo not given in full),-11.2,–
CNCCc1ccc(O)c(O)c1,-17.2,–

Structure (SMILES),"activity change, negative = inhibition [%]",Potency
NC(CCP(=O)(O)O)C(=O)O (stereo not given),-0.743,–
O=C(Cc1ccc(Cl)c(Cl)c1)N1CCCCC1CN1CCCC1 (stereo not given),-3.91,–
NCCc1c[nH]c2ccc(O)cc12,4.87,–
NC(N)=NOCCC(N)C(=O)O (stereo not given),-21,–
C[C@]12N[C@H](Cc3ccccc31)c1ccccc12,10.2,–
NC1CC1c1ccccc1 (stereo not given),-6.74,–
c1ccc2sc(C3(N4CCCCC4)CCCCC3)cc2c1,-15,–
Oc1ccc2c3c1O[C@H]1c4[nH]c5c(c4C[C@@]4(O)[C@@H](C2)N(CC2CC2)CC[C@]314)C[C@@]1(O)[C@H]2Cc3ccc(O)c4c3[C@@]1(CCN2CC1CC1)[C@H]5O4,2.35,–
O=C1CCCN1CC#CCN1CCCC1,-0.928,–
CC(=O)[C@H]1CCC2C3CC[C@H]4C[C@H](O)CC[C@]4(C)C3CC[C@@]21C (stereo not given in full),-7.2,–
C#CCOC(=O)C1=CCCN(C)C1,-29.7,–
Cn1cnc(CCN)c1,-2.04,–
O=C(N[C@H]1CN2CCC1CC2)c1ccc(Cl)cc1,-2.86,–
CC(C)Oc1cccnc1N(C)C1CCN(Cc2ccccc2)CC1,9.57,–
NC(CP(=O)(O)O)C(=O)O (stereo not given),-5.3,–
CC(=O)NCCc1c[nH]c2ccccc12,1.87,–
C=CCN1CC[C@]23CCCCC2[C@H]1Cc1ccc(O)cc13 (stereo not given in full),-3.37,–
CCCN1CCO[C@@H]2c3cc(O)ccc3OC[C@H]21,-8.59,–
C[C@@H](N)Cc1cnc[nH]1,5.1,–
NC(=NCCC[C@H](N)C(=O)O)N[N+](=O)[O-],-5.9,–
